Source: PubChem BioAssay (NCATS)
Records with an inconclusive call do not appear. The source made the active and inactive calls. The call rests on the fitted dose curve; in most records, active means well fitted inhibition curve with a large enough effect; inconclusive means small, poorly fitted or top-dose-only effect; inactive means flat fitted curve, though single readings scatter.

What follows are compounds tested on CRL-7250 (assay: qHTS assay to identify novel small-molecules to repurpose for Merkel cell carcinoma treatment (AID 1296009; further: nearly all actives have a fitted effect of over 60% in size)). Conditions: MCC and control cell lines, CellTiter-Glo viability, 72 h; at 44.8 µM (top of the series) unless noted.
Summary of the method: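 Viability readout: ATP luminescence (CellTiter-Glo) after 72 hr drug exposure at 37 degree celsius. Dose-response format was 8 points for NPC and 11 points for MIPE; data normalized to in-plate controls.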
In the case of `O=c1cc(O)c(Cl)c[nH]1`, the outcome is reported as “inactive”.
With `Nc1c[n+](N2CCOCC2)no1` the outcome was “inactive”.
In the case of `C/C(=N\O)[C@@H](C)NCC(C)(C)CN[C@H](C)/C(C)=N/O`, the outcome is reported as “inactive”.
With `NC(=O)NS(=O)(=O)c1ccc(Cl)cc1` the outcome was “inactive”.
With `CO/N=C(/C(=O)N[C@@H]1C(=O)N2C(C(=O)OCOC(=O)C(C)(C)C)=C(C)CS[C@H]12)c1csc(N)n1` the outcome was “inactive”.
`COc1cc(C(=O)NS(=O)(=O)c2ccccc2C)ccc1Cc1cn(C)c2ccc(NC(=O)OC3CCCC3)cc12` was tested, and the outcome was “inactive”.
For `CC(CCc1ccccc1)NCC(O)c1ccc(O)c(C(N)=O)c1` (configuration not stated), the outcome was “inactive”.
`CC(=O)O[C@]1(C(C)=O)CC[C@H]2[C@@H]3C[C@H](C)C4=CC(=O)CC[C@]4(C)[C@H]3CC[C@@]21C` was tested, and the outcome was “inactive”.
In the case of `O=c1[nH]c(=O)n([C@H]2C[C@H](O)[C@@H](CO)O2)cc1I`, the outcome is reported as “inactive”.
In the case of `COc1ccc(C(=O)NCc2ccc(OCCN(C)C)cc2)cc1OC`, the outcome is reported as “inactive”.
In the case of `CCOC(=O)Oc1ccc(CCNC(=O)[C@H](CCSC)NC(C)=O)cc1OC(=O)OCC`, the outcome is reported as “inactive”.
`CC(C)c1ccc2oc3nc(N)c(C(=O)O)cc3c(=O)c2c1` was tested, and the outcome was “inactive”.
`CCOc1nc2cccc(C(=O)O)c2n1Cc1ccc(-c2ccccc2-c2nn[nH]n2)cc1` was tested, and the outcome was “inactive”.
With `CN(C)C(=O)Oc1ccc[n+](C)c1` the outcome was “inactive”.
With `O=C1CC(c2ccc(Cl)cc2)CC(=O)N1` the outcome was “inactive”.
With `CC(=O)CC/C=C(\C)CC/C=C(\C)CC/C=C(\C)CCC=C(C)C` the outcome was “inactive”.
`CCCCOCCOC(=O)c1cccnc1` was tested, and the outcome was “inactive”.
In the case of `CCCCCCn1c(=O)c2c(ncn2C)n(C)c1=O`, the outcome is reported as “inactive”.
In the case of `COc1cc(/C=C/C(N)=O)cc(OC)c1OC`, the outcome is reported as “inactive”.
`Cn1nnc2c(C(N)=O)ncn2c1=O` was tested, and the outcome was “inactive”.
In the case of `CC[C@H]1OC(=O)[C@H](C)[C@@H](O[C@H]2C[C@@](C)(OC)[C@@H](O)[C@H](C)O2)[C@H](C)[C@@H](O[C@@H]2O[C@H](C)C[C@H](N(C)C)[C@@H]2O)[C@](C)(O)C[C@@H](C)CN(C)[C@H](C)[C@@H](O)[C@]1(C)O`, the outcome is reported as “inactive”.
For `CN1CCN(C(=O)C2CCCCC2)CC1`, the outcome was “inactive”.
`CC(C(=O)O)c1ccc(C(=O)c2ccccc2)s1` (configuration not stated) was tested, and the outcome was “inactive”.
For `Cc1onc(-c2c(Cl)cccc2Cl)c1C(=O)Cl`, the outcome was “inactive”.
In the case of `CCC[C@@H]1C[C@@H](C(=O)N[C@@H]([C@H]2O[C@H](SC)[C@H](O)[C@@H](O)[C@H]2O)[C@@H](C)O)N(C)C1`, the outcome is reported as “inactive”.
In the case of `C[C@H](NC(CCc1ccccc1)C(=O)O)C(=O)N1CCC[C@H]1C(=O)O` (some centres not stated), the outcome is reported as “inactive”.
With `COc1cc(OC)c(C(=O)CCCN2CCCC2)c(OC)c1` the outcome was “inactive”.
In the case of `Cc1nc(-c2ccc(Cl)cc2)oc1COC(C)(C)C(=O)O`, the outcome is reported as “inactive”.
In the case of `Cc1cccc(C)c1NC(=O)CN1CCCCCC1`, the outcome is reported as “inactive”.
`CCC[C@@]1(CCc2ccccc2)CC(O)=C([C@H](CC)c2cccc(NS(=O)(=O)c3ccc(C(F)(F)F)cn3)c2)C(=O)O1` was tested, and the outcome was “inactive”.
`Cc1ccc(S(=O)(=O)NC(=O)NC2CCCCC2)cc1` was tested, and the outcome was “inactive”.
`NC(=O)N[C@@H](CCC(=O)O)C(=O)O` was tested, and the outcome was “inactive”.
With `Cc1c(N(C)CS(=O)(=O)O)c(=O)n(-c2ccccc2)n1C` the outcome was “inactive”.
`CC(=O)NC[C@H]1CN(c2ccc(N3CCOCC3)c(F)c2)C(=O)O1` was tested, and the outcome was “inactive”.
`CS(=O)(=O)c1ccc([C@@H](O)[C@@H](CF)NC(=O)C(Cl)Cl)cc1` was tested, and the outcome was “inactive”.
For `Cc1ccc2ccc(Cl)cc2n1`, the outcome was “inactive”.
For `CC1(C)O[C@H]2CC(=O)OC[C@]23[C@H]2CC[C@@]4(C)[C@H](c5ccoc5)OC(=O)[C@H]5O[C@]54[C@]2(C)C(=O)C[C@@H]13`, the outcome was “inactive [at 17.4 µM]”.
